# Data: PubChem BioAssay
# Values without a mark were called inactive. No rule for the calls is given here.
# Test: inhibitors of hydroxyurea-induced Chk1 phosphorylation, primary screen, imaging, HeLa, phospho-Chk1 antibody, percent positive cells (AID 1186)
# Details: hydroxyurea-induced phospho-Chk1 immunofluorescence imaging, higher = more signal
row,Structure (SMILES),z-score
1,O=C1C[C@@](C(=O)NCCN2CCOCC2)(c2ccc([N+](=O)[O-])cc2)[C@@H](c2ccc(CO)cc2I)N1CC12CC3CC(CC(C3)C1)C2,-0.894
2,CCCCCN1CC=CC23O[C@@H]4C=CCCOC(=O)C4[C@H]2C(=O)N(CCCCCO)[C@@H]3C1=O (some centres undefined),0.251
3,COCCCNC(=O)[C@@H]1c2ccccc2C(=O)N(Cc2ccccc2Cl)[C@H]1c1ccc(CO)cc1,-0.57
4,C=C(CCCC)/C(=C/C[C@@H](OC(C)=O)c1ccc(OCCO)cc1)c1cnc2ccccc2c1,-0.66
5,COc1ccc(CCNC(=O)[C@@]2(Sc3ccc(C)cc3)CC(=O)N(C(C)C)[C@@H]2c2ccc(CO)cc2I)cc1,0.332
6,CCCC[C@@H]1C[C@H]1[C@@H](NC(=O)c1cccs1)c1ccc(-c2ccccc2)cc1,0.0111
7,CN(C)CCCCCCNC(=O)[C@H]1C[C@H]2C(=O)N[C@@H](CCCCN)C(=O)N2[C@H]1c1cccc(OCCO)c1,-0.198
8,C=C(C)[C@@H]1CC=C(C(O)C2C=CC3C(=O)N(c4ccccc4)C(=O)C3N2Nc2ccccc2)CC1 (some centres undefined),-0.437
9,COCCOC(=O)N1C(=O)[C@@]2(c3cc(C#CCC(C(=O)OC)C(=O)OC)ccc31)[C@H](c1ccccc1OCCO)N1[C@H](c3ccccc3)[C@H](c3ccccc3)OC(=O)[C@H]1[C@@H]2C(=O)NC[C@H](O)c1ccccc1,-0.0638

# Test: inhibitors of hydroxyurea-induced Chk1 phosphorylation, primary screen, imaging, HeLa, phospho-Chk1 nuclear intensity (AID 1187); also: test concentration not given here
# Details: hydroxyurea-induced phospho-Chk1 immunofluorescence imaging, higher = more signal
row,Structure (SMILES),z-score
1,CCCC[C@@H]1C[C@H]1[C@@H](NC(=O)c1ccco1)c1ccc(-c2ccccc2)cc1,0.0955
2,O=C1O[C@@H](c2ccccc2)[C@@H](c2ccccc2)N2[C@@H](c3ccccc3OCCO)[C@]3(C(=O)Nc4ccc(C#CC5=CCCCC5)cc43)[C@@H](C(=O)N3CCCCCCC3)[C@H]12,-0.372
3,O=C1NC(=O)C2C1C=CC(C(O)c1cccs1)N2Nc1ccc(Cl)cc1Cl (centres undefined),-0.45
4,COC(=O)[C@]1(CCC(=O)OC(C)(C)C)N=C(c2ccc(OCCCO)cc2)O[C@@H]1c1ccccc1CN=[N+]=[N-],-0.0667
5,COc1ccc(C(=O)Nc2ccc(CN3C(=O)[C@]4(O[C@H](CCO)[C@@H]([Si](C)(C)c5ccc(OC)cc5)[C@@H]4C)c4ccccc43)cc2)cc1,0.458
6,CC1(C)C2C=C(C(O)C3C=CC4C(=O)NC(=O)C4N3Nc3ccc(Cl)cc3Cl)C[C@@H]1C2 (some centres undefined),0.327
7,C=C(COC)C(=O)CC[C@@H](OC(C)=O)c1ccc(CO)o1,0.384
8,COC(=O)c1c(CC[C@@H](CO)NC(=O)NCCn2cc(C3(O)CCCC3)nn2)oc(C(C)=O)c1C(=O)OC,-0.0849
9,C=C(C(=O)CC[C@@H](OC(=O)c1cccnc1)c1ccccc1OCCO)C(C)C,0.993
10,CCOC(=O)C[C@H]1[C@H](OC(=O)c2ccc(C(=O)c3ccccc3)cc2)[C@@H](NC(=O)c2ccccc2)c2cc(OCCCO)ccc2N1C(=O)c1ccc2ccccc2n1,-0.363
11,COc1cc(NN2C(C(O)c3ccco3)C=CC3C(=O)N(c4ccccc4)C(=O)C32)cc(OC)c1OC (centres undefined),-0.416
12,COCCCNC(=O)[C@@]1(C)c2ccccc2C(=O)N(C(C)C)[C@H]1c1ccc(CO)cc1,-0.397
13,COc1cc2c(cc1OC)CN(C(=O)[C@@H]1[C@H]3C(=O)O[C@H](c4ccccc4)[C@H](c4ccccc4)N3[C@H](c3ccc(O)cc3)[C@@]13C(=O)Nc1ccccc13)CC2,-0.728
14,O=C(NC1CC1)[C@@H]1c2ccccc2C(=O)N(Cc2ccccc2Cl)[C@H]1c1ccc(CO)cc1,-1.13
15,O=C1c2ccccc2[C@](Cc2ccccc2I)(C(=O)NCC(F)(F)F)[C@H](c2ccc(CO)cc2)N1Cc1ccccc1Cl,-0.557
16,Cc1ccc(S[C@]2(C(=O)O)CC(=O)N(C(C)C)[C@@H]2c2ccc(CO)cc2I)cc1,0.0562
17,COc1ccc(C#Cc2ccc3c(c2)[C@]2(C(=O)N3)[C@H](C(=O)NC[C@H](O)c3ccccc3)[C@H]3C(=O)O[C@H](c4ccccc4)[C@H](c4ccccc4)N3[C@@H]2c2ccc(O)cc2)cc1,-0.628
18,COC(=O)[C@@]1(Cc2ccc(F)cc2)[C@H]2c3cc(C(=O)N4CCCC4)n(Cc4ccc(S(C)(=O)=O)cc4)c3C[C@H]2CN1C(=O)c1ccccc1,0.172

row,Structure (SMILES),z-score
1,O=C1C2C=CC(C(O)c3cccc4ccccc34)N(Nc3ccccc3F)C2C(=O)N1c1ccccc1 (centres undefined),0.807
2,CCCC[C@@H]1C[C@H]1[C@@H](NC(=O)c1ccco1)c1ccccc1C(F)(F)F,-0.353
3,CC(C)NC(=O)[C@@]1(c2ccc([N+](=O)[O-])cc2)CC(=O)N(C2CCCCC2)[C@@H]1c1ccc(CO)cc1I,0.635
4,C=CCOC(=O)[C@H]1[C@@H]2C(=O)O[C@@H](c3ccccc3)[C@@H](c3ccccc3)N2[C@@H](c2ccc(OCCOC(=O)[C@H]3C[C@H]4C(=O)N[C@@H](CCCCNC(C)=O)C(=O)N4[C@H]3c3ccc(O)cc3)cc2)[C@]12C(=O)Nc1ccc(I)cc12,-0.782
5,Cc1ccc(S[C@]2(C(=O)NC3CC3)CC(=O)N(Cc3ccccc3)[C@@H]2c2ccc(CO)cc2I)cc1,0.794
6,CC1CC/C=C\[C@H]2OC34C=CCN(C(C)(C)C)C(=O)[C@H]3N(CCO)C(=O)[C@@H]4C2C(=O)O1 (some centres undefined),-0.798
7,C=CCC(OC(C)=O)[C@@H]1[C@@H](N(Cc2ccc(-c3ccccc3)cc2)C(=O)Cc2ccc(OC)cc2)c2cc(OCCCO)ccc2N1C(=O)Cc1ccc2ccccc2c1 (some centres undefined),0.325
8,COC(=O)C(CC#Cc1ccc2c(c1)[C@]1(C(=O)N2)[C@H](C(=O)Nc2nc3ccccc3s2)[C@H]2C(=O)O[C@H](c3ccccc3)[C@H](c3ccccc3)N2[C@@H]1c1ccc(O)cc1)C(=O)OC,-1.09
9,O=C1C[C@@](C(=O)NCCN2CCOCC2)(c2ccc([N+](=O)[O-])cc2)[C@@H](c2ccc(CO)cc2I)N1CC12CC3CC(CC(C3)C1)C2,-1.24
10,CCCCCN1CC=CC23O[C@@H]4C=CCCOC(=O)C4[C@H]2C(=O)N(CCCCCO)[C@@H]3C1=O (some centres undefined),0.408
11,COCCCNC(=O)[C@@H]1c2ccccc2C(=O)N(Cc2ccccc2Cl)[C@H]1c1ccc(CO)cc1,-0.352
12,C=C(CCCC)/C(=C/C[C@@H](OC(C)=O)c1ccc(OCCO)cc1)c1cnc2ccccc2c1,-0.0832
13,COc1ccc(CCNC(=O)[C@@]2(Sc3ccc(C)cc3)CC(=O)N(C(C)C)[C@@H]2c2ccc(CO)cc2I)cc1,0.404
14,CCCC[C@@H]1C[C@H]1[C@@H](NC(=O)c1cccs1)c1ccc(-c2ccccc2)cc1,0.0204
15,CN(C)CCCCCCNC(=O)[C@H]1C[C@H]2C(=O)N[C@@H](CCCCN)C(=O)N2[C@H]1c1cccc(OCCO)c1,-0.0886
16,C=C(C)[C@@H]1CC=C(C(O)C2C=CC3C(=O)N(c4ccccc4)C(=O)C3N2Nc2ccccc2)CC1 (some centres undefined),-0.626
17,COCCOC(=O)N1C(=O)[C@@]2(c3cc(C#CCC(C(=O)OC)C(=O)OC)ccc31)[C@H](c1ccccc1OCCO)N1[C@H](c3ccccc3)[C@H](c3ccccc3)OC(=O)[C@H]1[C@@H]2C(=O)NC[C@H](O)c1ccccc1,-0.19
